According to PubChem BioAssay AID1159580 (chemical genetic matrix, 2015):
Screen size: about 5,500 compounds; about 2,000 (36%) were called active. About 18% were inconclusive and are not listed. No stated cut-off is given here; in the data, active means normalized growth mostly below about 0.91 (no sharp cut-off); inconclusive means no clear call, values can overlap the other calls; inactive means mostly above about 0.92. The list shows a part of the results.

Assay: chemical genetic growth profiling, strain panel (AID 1159580);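 further: tested at 20 µM; growth read once vehicle control cultures reached saturation at 30 °C; 1 = growth at the plate median or of vehicle wells; lower values mean less growth of the strain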
Conditions: growth OD

Measured: normalized growth

Oc1cccc2cccnc12
active: S. cerevisiae deletion strains, locus YKL009W, strain mrt4, active compounds read low 0.741 | S. cerevisiae deletion strains, locus YKL068W, active compounds read low 0.0531 | S. cerevisiae deletion strains, locus YKL085W, strain MDH1 (second series), active compounds read low 0.0521 | S. cerevisiae deletion strains, locus YKL085W, strain MDH1, active compounds read low 0.0521 | S. cerevisiae deletion strains, locus YKL160W, strain elf1, active compounds read low 0.0679 | S. cerevisiae deletion strains, locus YKL190W, strain CNB1, active compounds read low 0.0517 | S. cerevisiae deletion strains, locus YKR001C, strain vps1, active compounds read low 0.0622 | S. cerevisiae deletion strains, locus YKR026C, strain gcn3, active compounds read low 0.356 | S. cerevisiae deletion strains, locus YKR091W, strain srl3, active compounds read low 0.5 | S. cerevisiae deletion strains, locus YLL001W, strain dnm1, active compounds read low 0.0604 | S. cerevisiae deletion strains, locus YLL026W, active compounds read low 0.0573 | S. cerevisiae deletion strains, locus YLL041C, strain sdh2, active compounds read low 0.132 | S. cerevisiae deletion strains, locus YLR027C, strain aat2, active compounds read low 0.0569 | S. cerevisiae deletion strains, locus YLR039C, strain RIC1, active compounds read low 0.0939 | S. cerevisiae deletion strains, locus YLR058C, strain SHM2, active compounds read low 0.786 | S. cerevisiae deletion strains, locus YLR102C, strain apc9, active compounds read low 0.0613 | S. cerevisiae deletion strains, locus YLR221C, strain rsa3, active compounds read low 0.0643 | S. cerevisiae deletion strains, locus YLR258W, strain gsy2, active compounds read low 0.0623 | S. cerevisiae deletion strains, locus YLR262C, strain YPT6 (second series), active compounds read low 0.0792 | S. cerevisiae deletion strains, locus YLR262C, strain YPT6, active compounds read low 0.124 | S. cerevisiae deletion strains, locus YLR268W, strain sec22, active compounds read low 0.0693 | S. cerevisiae deletion strains, locus YLR320W, strain mms22, active compounds read low 0.0884 | S. cerevisiae deletion strains, locus YLR330W, strain CHS5, active compounds read low 0.0553 | S. cerevisiae deletion strains, locus YLR342W, strain FKS1 (second series), active compounds read low 0.0627 | S. cerevisiae deletion strains, locus YLR342W, strain FKS1, active compounds read low 0.0636 | S. cerevisiae deletion strains, locus YLR357W, strain rsc2, active compounds read low 0.117 | S. cerevisiae deletion strains, locus YLR370C, strain arc18, active compounds read low 0.0611 | S. cerevisiae deletion strains, locus YLR371W, strain rom2, active compounds read low 0.0611 | S. cerevisiae deletion strains, locus YLR384C, strain iki3, active compounds read low 0.0615 | S. cerevisiae deletion strains, locus YLR418C, strain cdc73, active compounds read low 0.0961 | S. cerevisiae deletion strains, locus YML016C, strain PPZ1, active compounds read low 0.0529 | S. cerevisiae deletion strains, locus YML032C, strain rad52, active compounds read low 0.385 | S. cerevisiae deletion strains, locus YML120C, strain ndi1, active compounds read low 0.0583 | S. cerevisiae deletion strains, locus YML124C, strain tub3, active compounds read low 0.0625 | S. cerevisiae deletion strains, locus YMR058W, strain fet3, active compounds read low 0.0576 | S. cerevisiae deletion strains, locus YMR078C, strain ctf18, active compounds read low 0.553 | S. cerevisiae deletion strains, locus YMR125W, strain sto1, active compounds read low 0.0733 | S. cerevisiae deletion strains, locus YMR129W, active compounds read low 0.0569 | S. cerevisiae deletion strains, locus YMR205C, strain PFK2, active compounds read low 0.214 | S. cerevisiae deletion strains, locus YMR223W, strain ubp8, active compounds read low 0.0625 | S. cerevisiae deletion strains, locus YMR231W, strain pep5, active compounds read low 0.0683 | S. cerevisiae deletion strains, locus YMR307W, strain GAS1, active compounds read low 0.108 | S. cerevisiae deletion strains, locus YNL067W, strain RPL9B, active compounds read low 0.0496 | S. cerevisiae deletion strains, locus YNL071W, strain lat1, active compounds read low 0.0618 | S. cerevisiae deletion strains, locus YNL209W, strain ssb2, active compounds read low 0.0612 | S. cerevisiae deletion strains, locus YNL233W, strain BNI4, active compounds read low 0.0522 | S. cerevisiae deletion strains, locus YNL248C, strain rpa49, active compounds read low 0.0751 | S. cerevisiae deletion strains, locus YNL250W, strain rad50, active compounds read low 0.0636 | S. cerevisiae deletion strains, locus YNL271C, strain bni1, active compounds read low 0.0611 | S. cerevisiae deletion strains, locus YNL298W, strain CLA4, active compounds read low 0.0629 | S. cerevisiae deletion strains, locus YNL307C, strain MCK1, active compounds read low 0.0661 | S. cerevisiae deletion strains, locus YNL322C, strain KRE1 (second series), active compounds read low 0.0706 | S. cerevisiae deletion strains, locus YNL322C, strain KRE1, active compounds read low 0.0518 | S. cerevisiae deletion strains, locus YNR049C, strain mso1, active compounds read low 0.0568 | S. cerevisiae deletion strains, locus YNR052C, strain pop2, active compounds read low 0.749 | S. cerevisiae deletion strains, locus YOL006C, strain TOP1, active compounds read low 0.113 | S. cerevisiae deletion strains, locus YOL147C, strain pex11, active compounds read low 0.127 | S. cerevisiae deletion strains, locus YOR001W, strain rrp6, active compounds read low 0.0671 | S. cerevisiae deletion strains, locus YOR061W, strain CKA2, active compounds read low 0.0507 | S. cerevisiae deletion strains, locus YOR069W, strain VPS5, active compounds read low 0.0519 | S. cerevisiae deletion strains, locus YOR070C, strain gyp1, active compounds read low 0.0577 | S. cerevisiae deletion strains, locus YOR080W, strain dia2, active compounds read low 0.0646 | S. cerevisiae deletion strains, locus YOR083W, strain WHI5, active compounds read low 0.167 | S. cerevisiae deletion strains, locus YOR106W, strain vam3, active compounds read low 0.0652 | S. cerevisiae deletion strains, locus YOR136W, strain idh2, active compounds read low 0.0689 | S. cerevisiae deletion strains, locus YOR144C, strain elg1, active compounds read low 0.712 | S. cerevisiae deletion strains, locus YOR184W, strain ser1, active compounds read low 0.0694 | S. cerevisiae deletion strains, locus YOR265W, strain rbl2, active compounds read low 0.0565 | S. cerevisiae deletion strains, locus YOR270C, strain vph1, active compounds read low 0.0934 | S. cerevisiae deletion strains, locus YOR290C, strain snf2, active compounds read low 0.0963 | S. cerevisiae deletion strains, locus YOR316C, strain cot1, active compounds read low 0.0587 | S. cerevisiae deletion strains, locus YPL051W, strain arl3, active compounds read low 0.063 | S. cerevisiae deletion strains, locus YPL055C, strain LGE1, active compounds read low 0.0702 | S. cerevisiae deletion strains, locus YPL078C, strain atp4, active compounds read low 0.0642 | S. cerevisiae deletion strains, locus YPL106C, strain sse1, active compounds read low 0.104 | S. cerevisiae deletion strains, locus YPL240C, strain hsp82, active compounds read low 0.112 | S. cerevisiae deletion strains, locus YPL241C, strain CIN2, active compounds read low 0.0551 | S. cerevisiae deletion strains, locus YPR119W, strain clb2, active compounds read low 0.0623 | S. cerevisiae deletion strains, locus YPR141C, strain kar3, active compounds read low 0.0649 | S. cerevisiae deletion strains, locus YPR163C, strain tif3, active compounds read low 0.0763 | S. cerevisiae deletion strains, locus YPR167C, strain met16, active compounds read low 0.0614 | S. cerevisiae deletion strains, strain wtn01, active compounds read low 0.0583 | S. cerevisiae strains, strain wild type, active compounds read low 0.0541
inactive: S. cerevisiae deletion strains, locus YLR113W, strain HOG1, active compounds read low 1.04 | S. cerevisiae deletion strains, locus YNL183C, strain NPR1, active compounds read low 0.919 | S. cerevisiae deletion strains, locus YOL012C, strain htz1 0.214 | S. cerevisiae deletion strains, locus YOR231W, strain MKK1, active compounds read low 0.916 | S. cerevisiae deletion strains, locus YPL256C, strain CLN2, active compounds read low 0.971
